Reference: PubChem BioAssay (Tox21)
Several values for one entry are separate records, joined by “and”; a condition that tells them apart may be missing. Equal values may be shown once. Results filed as inconclusive are left out. A structure can be active in one record and inactive in another. Activity calls are given as the source filed them. Unless noted, calls follow the shape of the dose curve; as a rule, active = well fitted curve in the direction sought with a large enough effect in the repeat runs; inconclusive = weak or mixed curves; inactive = no such curve, though single readings can be large; an effect the other way counts as inactive or inconclusive.

Columns and labels:
[1] = qHTS assay to identify small molecule agonists of the peroxisome proliferator-activated receptor delta (PPARd) signaling pathway - cell viability counter screen (AID 743211); also: nearly all actives have a fitted effect of over 55% in size; also: potency is read from the fitted curve at half-maximal effect
How it was run: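 Following 5 h plating at 37 C and 5% CO2, PPARd UAS-bla HEK293H cells took up test compounds for 17 h. Viability was quantified by luminescence 30 min after CellTiter-Glo addition at room temperature.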

[2] = target: Peroxisome proliferator-activated receptor delta (Homo sapiens) (UniProt Q03181); assay: qHTS assay to identify small molecule agonists of the peroxisome proliferator-activated receptor delta (PPARd) signaling pathway (AID 743212; calls by dose curve)
How it was run: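 Steps: seed PPARd-bla HEK293H cells; incubate 5 h, 37 C, 5% CO2; add compounds in DMSO; incubate, 37 C; add LiveBLAzer B/G FRET substrate; hold 2 h at room temperature; measure fluorescence.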

[3] = qHTS assay to identify small molecule antagonists of the peroxisome proliferator-activated receptor delta (PPARd) signaling pathway - cell viability counter screen (AID 743213); also: nearly all actives have a fitted effect of over 50% in size; also: potency is read from the fitted curve at half-maximal effect
How it was run: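 Agonist-stimulated (L165041, 300 nM final) HEK293H PPARd UAS-bla cells are exposed to compounds for 17 h at 37 C, and ATP-based luminescence (CellTiter-Glo) from the same wells reports cytotoxicity.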

[4] = target: Peroxisome proliferator-activated receptor delta (Homo sapiens) (UniProt Q03181); assay: qHTS assay to identify small molecule antagonists of the peroxisome proliferator-activated receptor delta (PPARd) signaling pathway (AID 743215; active = well fitted inhibition curve with a large enough effect in the signal ratio in the repeat runs, not every such curve was filed as active; the % refers to the signal ratio; also: series mostly up to about 62 µM)
How it was run: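 HEK293H GeneBLAzer PPARd UAS-bla reporter cells; cpd + L165041 300 nM final, 17 h 37 C; LiveBLAzer B/G FRET substrate 2 h RT; fluorescence intensity read-out. Antagonist mode.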

[5] = target: Bile acid receptor (Homo sapiens) (UniProt Q96RI1); assay: qHTS assay to identify small molecule antagonists of the farnesoid-X-receptor (FXR) signaling pathway (AID 743217; active = well fitted inhibition curve with a large enough effect in the signal ratio in the repeat runs, not every such curve was filed as active; the % refers to the signal ratio)
How it was run: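 Read-out: beta-lactamase FRET fluorescence (LiveBLAzer B/G substrate, 2 h, room temperature) in GeneBLAzer FXR-UAS-bla HEK 293T cells. Compounds were co-dosed with 50 uM chenodeoxycholic acid (final) and incubated 16 h at 37 °C.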

[6] = qHTS assay to identify small molecule agonists of the farnesoid-X-receptor (FXR) signaling pathway - cell viability counter screen (AID 743218); also: nearly all actives have a fitted effect of over 45% in size; also: potency is read from the fitted curve at half-maximal effect
How it was run: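 Luminescence from CellTiter-Glo, read after 30 min at RT, reports viability of GeneBLAzer FXR-UAS-bla HEK 293T cells treated 16 h with compounds in the wells used for the beta-lactamase reporter.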

[7] = target: Bile acid receptor (Homo sapiens) (UniProt Q96RI1); assay: qHTS assay to identify small molecule agonists of the farnesoid-X-receptor (FXR) signaling pathway (AID 743220; active = well fitted activation curve with a large enough effect in the signal ratio in the repeat runs, not every such curve was filed as active; the % refers to the signal ratio)
How it was run: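 FXR-UAS-bla HEK 293T cells carrying a UAS-driven beta-lactamase reporter were plated for 5 h at 37C/5% CO2, then exposed to DMSO-dissolved Tox21 10K compounds for 16 h at 37C. A LiveBLAzer B/G FRET substrate was loaded for 2 h at room temperature before fluorescence reading.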

[8] = qHTS assay to identify small molecule antagonists of the farnesoid-X-receptor (FXR) signaling pathway - cell viability counter screen (AID 743221; active = well fitted cell-killing curve with a large enough effect in the repeat runs, not every such curve was filed as active; also: nearly all actives have a fitted effect of over 50% in size; also: potency is read from the fitted curve at half-maximal effect)
How it was run: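 Compound effects on cell number were measured as CellTiter-Glo luminescence in HEK 293T cells expressing FXR-UAS-bla, after 16 h at 37 C with 50 uM CDCA (final).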

[9] = target: Vitamin D3 receptor (Homo sapiens) (UniProt P11473); assay: qHTS assay to identify small molecule agonists of the vitamin D receptor (VDR) signaling pathway (AID 743222; calls by dose curve)
How it was run: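 Beta-lactamase reporter readout (LiveBLAzer B/G FRET, 2 h RT) in VDR-bla cells after 16 h compound treatment at 37C, 5% CO2; cells pre-incubated 4 h before pin transfer of DMSO solutions.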

[10] = target: Vitamin D3 receptor (Homo sapiens) (UniProt P11473); assay: qHTS assay to identify small molecule antagonists of the vitamin D receptor (VDR) signaling pathway (AID 743223; active = well fitted inhibition curve with a large enough effect in the signal ratio in the repeat runs, not every such curve was filed as active; the % refers to the signal ratio)
How it was run: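 Beta-lactamase activity in VDR-bla cells is measured by FRET substrate fluorescence (2 h, room temperature) after cells spend 16 h at 37C with test compound and 3 nM final 1alpha,25-dihydroxyvitamin D3.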

Measured: Potency

Peroxisome proliferator-activated receptor delta (Homo sapiens), sequence (Q03181 whole entry, looked up): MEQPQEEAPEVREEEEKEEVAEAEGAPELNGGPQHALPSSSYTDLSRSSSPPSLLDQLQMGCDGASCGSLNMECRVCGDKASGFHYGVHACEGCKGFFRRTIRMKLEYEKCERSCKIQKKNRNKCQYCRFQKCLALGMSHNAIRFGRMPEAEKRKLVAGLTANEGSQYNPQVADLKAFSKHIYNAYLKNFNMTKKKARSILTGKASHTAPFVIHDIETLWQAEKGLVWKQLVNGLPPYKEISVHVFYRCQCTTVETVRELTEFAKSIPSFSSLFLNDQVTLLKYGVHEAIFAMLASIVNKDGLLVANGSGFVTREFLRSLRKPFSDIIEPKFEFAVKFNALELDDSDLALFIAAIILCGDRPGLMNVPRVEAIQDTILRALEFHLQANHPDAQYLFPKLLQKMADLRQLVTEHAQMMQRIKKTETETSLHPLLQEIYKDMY
Vitamin D3 receptor (Homo sapiens), sequence (P11473 whole entry, looked up): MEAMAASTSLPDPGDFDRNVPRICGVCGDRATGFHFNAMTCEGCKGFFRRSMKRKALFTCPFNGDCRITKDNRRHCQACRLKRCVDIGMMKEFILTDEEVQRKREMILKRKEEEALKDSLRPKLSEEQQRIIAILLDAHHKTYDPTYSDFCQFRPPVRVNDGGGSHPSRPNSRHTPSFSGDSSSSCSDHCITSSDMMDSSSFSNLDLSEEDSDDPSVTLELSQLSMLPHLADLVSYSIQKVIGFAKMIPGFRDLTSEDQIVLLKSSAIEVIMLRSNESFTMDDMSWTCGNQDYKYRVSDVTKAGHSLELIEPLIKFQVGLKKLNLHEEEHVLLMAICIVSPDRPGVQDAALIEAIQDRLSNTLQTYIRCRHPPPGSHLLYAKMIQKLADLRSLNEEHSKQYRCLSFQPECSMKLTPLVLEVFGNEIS
Bile acid receptor (Homo sapiens), sequence (Q96RI1 whole entry, looked up): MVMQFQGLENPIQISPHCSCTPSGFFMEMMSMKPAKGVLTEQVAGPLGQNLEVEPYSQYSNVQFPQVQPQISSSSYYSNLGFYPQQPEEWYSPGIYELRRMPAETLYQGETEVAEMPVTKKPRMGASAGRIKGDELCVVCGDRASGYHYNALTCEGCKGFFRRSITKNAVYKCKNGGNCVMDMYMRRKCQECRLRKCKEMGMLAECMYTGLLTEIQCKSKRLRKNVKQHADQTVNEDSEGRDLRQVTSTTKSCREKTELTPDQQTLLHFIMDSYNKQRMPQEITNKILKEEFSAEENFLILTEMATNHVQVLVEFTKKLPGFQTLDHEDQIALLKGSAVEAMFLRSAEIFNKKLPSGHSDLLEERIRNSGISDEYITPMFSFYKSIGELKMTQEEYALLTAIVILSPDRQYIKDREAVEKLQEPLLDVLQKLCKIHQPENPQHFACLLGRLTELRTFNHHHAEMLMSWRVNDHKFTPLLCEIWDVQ

NC(=O)/N=N/C(N)=O
inactive: [1] | [2] | [3] | [4] | [5] | [6] | [7] | [8] | [9] | [10]

Oc1ccc(OCc2ccccc2)cc1
inactive: [1] | [2] | [3] | [4] | [5] | [6] | [7] | [8] | [9] | [10]

CCCCCC/C=C/CCCCCCCC(=O)O
inactive: [1] | [2] | [3] | [4] | [5] | [6] | [7] | [8] | [10]

NCc1cccc(CN)c1
inactive: [1] | [2] | [3] | [4] | [5] | [6] | [7] | [8] | [9] | [10]

CCCCC(CC)COC(=O)CCCCCCCC(=O)OCC(CC)CCCC (stereo unspecified)
inactive: [1] | [2] | [3] | [4] | [5] | [6] | [7] | [8]

O=S(=O)(O)c1cc(S(=O)(=O)O)c2c(N=Nc3ccccc3)c(O)ccc2c1
inactive: [1] | [2] | [3] | [4] | [5] | [6] | [7] | [8] | [9] | [10]

Cc1ccc(N)c(S(=O)(=O)O)c1
inactive: [1] | [2] | [3] | [4] | [5] | [6] | [7] | [8] | [9]

C=C(C)C(=O)OCC(CC)(COC(=O)C(=C)C)COC(=O)C(=C)C
inactive: [1] | [2] | [3] | [4] | [5] | [6] | [7] | [8]

CC(C)(C)C(=O)C1C(=O)c2ccccc2C1=O
inactive: [1] | [2] | [3] | [4] | [6] | [7] | [8] | [9] | [10]

CCCCCCCCCCCCN
inactive and 43.6 µM (active): [6]
inactive and 19.5 µM (active): [1]
inactive: [2] | [4]
inactive and 49 µM (active): [3] | [8]

O=c1c(-c2ccc(O)cc2)coc2cc(O)ccc12
inactive: [1] | [2] | [3] | [4] | [6] | [7] | [8]

CCCCCCOC(C)=O
inactive and 24.5 µM (active): [6]
inactive: [1] | [2] | [3] | [4] | [5] | [7] | [8] | [9]

Clc1ccc(Cl)c(Cl)c1Cl
inactive: [1] | [2] | [3] | [4] | [5] | [6] | [7] | [8] | [9] | [10]

O=C(c1cc(O)c(O)c(O)c1)c1ccc(O)c(O)c1O
inactive: [1] | [2] | [3] | [4] | [5] | [6] | [7] | [8] | [9] | [10]

C=C(C)C(=O)OCCCCCCCCCCCC
inactive: [1] | [2] | [3] | [4] | [6] | [8] | [9] | [10]

CS(=O)(=O)c1ccc([C@@H](O)[C@@H](CO)NC(=O)C(Cl)Cl)cc1
inactive: [1] | [2] | [3] | [4] | [6] | [8] | [9] | [10]

CC1=CC[C@H]2C[C@@H]1C2(C)C
inactive: [1] | [2] | [3] | [6] | [8] | [9]

CCOC(=O)/C=C\C(=O)OCC
inactive: [1] | [2] | [3] | [4] | [6] | [8] | [9] | [10]

O=[N+]([O-])c1cc(N(CCO)CCO)ccc1NCCO
inactive: [1] | [2] | [3] | [4] | [6] | [8] | [9] | [10]

CCCCC/C=C\C/C=C\CCCCCCCC(=O)OC
inactive: [1] | [2] | [3] | [8]
inactive and 54.9 µM (active): [6]

ClC1=C(Cl)C(Cl)(Cl)C(Cl)=C1Cl
inactive: [1] | [2] | [3] | [4] | [6] | [8] | [9] | [10]

COCC(=O)O
inactive: [1] | [2] | [3] | [4] | [6] | [8] | [9] | [10]

O=C1CCCCC1
inactive: [1] | [2] | [3] | [4] | [6] | [8] | [9] | [10]

CC[Si](OC(C)=O)(OC(C)=O)OC(C)=O
inactive: [1] | [2] | [3] | [4] | [6] | [8] | [9] | [10]

CC(C)(N=C=O)c1cccc(C(C)(C)N=C=O)c1
inactive: [1] | [2] | [3] | [4] | [8] | [9] | [10]

CCCCCCCCCCC=CC1CC(=O)OC1=O (stereo unspecified)
inactive: [1] | [2] | [3] | [5] | [6] | [7] | [8] | [9] | [10]
